Screening results as filed in PubChem.
ERAP1 inh – ERAP1 (human) enzyme inhibition. actives 0.15% (n = 340,000). Q9NZ08. recombinant ERAP1, Leu-AMC fluorescence, 60 min. AID 652197. inhibition, % at 10.7 µM;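 active = mean replicate inhibition of at least 30%, or all replicates individually reaching that 30% level; inactive = mean below 30% and not every replicate reaching it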
Target sequence (Q9NZ08 whole entry, looked up): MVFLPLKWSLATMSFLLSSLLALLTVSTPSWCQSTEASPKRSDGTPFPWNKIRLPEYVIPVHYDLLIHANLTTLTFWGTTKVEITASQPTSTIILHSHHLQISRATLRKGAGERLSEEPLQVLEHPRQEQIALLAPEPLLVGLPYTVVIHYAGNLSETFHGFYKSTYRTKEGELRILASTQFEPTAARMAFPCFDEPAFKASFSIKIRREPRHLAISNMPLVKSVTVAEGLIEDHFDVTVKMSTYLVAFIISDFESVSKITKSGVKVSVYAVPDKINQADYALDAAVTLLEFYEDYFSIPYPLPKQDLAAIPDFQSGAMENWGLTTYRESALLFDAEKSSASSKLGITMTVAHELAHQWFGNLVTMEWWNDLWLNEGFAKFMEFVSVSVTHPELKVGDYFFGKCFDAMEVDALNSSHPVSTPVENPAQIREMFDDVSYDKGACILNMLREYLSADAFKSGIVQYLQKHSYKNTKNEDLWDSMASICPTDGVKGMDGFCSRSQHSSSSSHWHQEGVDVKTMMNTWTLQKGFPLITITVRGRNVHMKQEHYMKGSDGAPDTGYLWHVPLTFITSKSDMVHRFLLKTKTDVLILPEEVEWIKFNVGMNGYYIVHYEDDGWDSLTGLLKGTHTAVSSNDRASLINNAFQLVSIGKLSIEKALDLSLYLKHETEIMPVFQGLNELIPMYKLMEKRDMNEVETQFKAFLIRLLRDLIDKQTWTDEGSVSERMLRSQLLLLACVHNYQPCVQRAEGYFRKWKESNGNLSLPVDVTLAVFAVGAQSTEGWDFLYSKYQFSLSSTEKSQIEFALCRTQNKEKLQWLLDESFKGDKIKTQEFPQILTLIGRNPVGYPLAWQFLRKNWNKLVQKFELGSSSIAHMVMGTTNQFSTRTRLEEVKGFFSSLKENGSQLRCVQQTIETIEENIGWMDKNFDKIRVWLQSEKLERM
MLL AF4-AF9 inh – MLL-AF4/AF9 protein interaction inhibition. AlphaScreen, biotin-AF4 peptide binding to FLAG-AF9. actives 0.47% (n = 350,000). inhibition, % at 10 µM;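 active = every replicate reaching a set inhibition limit, whatever the replicate mean, cut at about 25% in these data; inconclusive = mean inhibition reaches that limit but some replicates miss it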
FGF22 binding – FGF22 (human) thermal shift binding | activity (Tm shift, normalised), % at 9.99 µM | Q9HCT0 | actives 1.5% (n = 340,000) | recombinant FGF22 thermal shift, SYPRO orange fluorescence; percent of sucrose octasulfate shift, DMSO zero;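 active = mean Tm shift, scaled 0 neutral to 100 positive control, at about 1.3% or above, every replicate too, limit read from the data; inconclusive = no clear call, values can overlap the other calls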
RAD52 anneal inh – inhibitors of human RAD52 DNA annealing; recombinant RAD52 DNA annealing, FRET fluorescence; P43351; actives 0.46% (n = 360,000); inhibition, % at 18.7 µM;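 active = every replicate showing at least 50% inhibition; inconclusive = mean inhibition at least 50% but not in every replicate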
DENV2 CPE rescue – inhibitors of DENV2 cytopathic effect; DENV2-infected cells, cytopathic effect rescue, plate reader; CPE inhibition, % at 9.99 µM; actives 1.7% (n = 350,000); in the data active = CPE inhibition above about 20%, passing the limit was not always enough; inconclusive = no clear call, values can overlap the other calls; tested in BHK-21 cells
Numbers stand for hits. Sampled rows, rich in hits. Any-hit rate of the full collection: about 4%.

What do the screens show for `COc1cc(C)nc(N2CCC(C(=O)NCC3CCCO3)CC2)n1` (stereo not given)?
ERAP1 inh: inactive; MLL AF4-AF9 inh: inactive; FGF22 binding: inactive; RAD52 anneal inh: inactive; DENV2 CPE rescue: 43.6

How did O=[N+]([O-])c1cccc(S(=O)(=O)Nc2cccc(-c3ccc(N4CCOCC4)nn3)c2)c1 do in these assays?
ERAP1 inh: inactive; MLL AF4-AF9 inh: inactive; FGF22 binding: inactive; RAD52 anneal inh: inactive; DENV2 CPE rescue: inactive

What do the screens show for `COCC(=O)Nc1ccc2c(c1)C(=O)N(C)[C@@H]1CC[C@@H](CC(=O)NCc3ccc(OC)cc3)O[C@@H]1CO2`?
FGF22 binding: inactive; DENV2 CPE rescue: inactive

Results for Cc1cc(N2CCOCC2)nc(N2CCOCC2)n1 ?
ERAP1 inh: inactive; MLL AF4-AF9 inh: inactive; FGF22 binding: 43.4; RAD52 anneal inh: inactive; DENV2 CPE rescue: inactive

How did Cc1ccc(-n2ccnc(SCC(=O)NC3CCCC3)c2=O)cc1Cl do in these assays?
ERAP1 inh: inactive; MLL AF4-AF9 inh: inactive; FGF22 binding: inactive; RAD52 anneal inh: inactive; DENV2 CPE rescue: inactive

How did CC(C)(C)N1CC23C=CC(C[C@@H]2C1=O)O3 (stereo not given in full) do in these assays?
ERAP1 inh: inactive; MLL AF4-AF9 inh: inactive; FGF22 binding: inactive; RAD52 anneal inh: inactive; DENV2 CPE rescue: inactive

Results for C[C@@H]1CN([C@H](C)CO)C(=O)c2cccc(NC(=O)C3CC3)c2O[C@@H]1CN(C)CC1CCCCC1 ?
ERAP1 inh: inactive; MLL AF4-AF9 inh: inactive; FGF22 binding: inactive; RAD52 anneal inh: inactive; DENV2 CPE rescue: inactive

Results for O=C(Cn1cc(C(F)(F)F)ccc1=O)Nc1ccc2c(c1)OCO2 ?
ERAP1 inh: inactive; MLL AF4-AF9 inh: inactive; FGF22 binding: 43; RAD52 anneal inh: inactive; DENV2 CPE rescue: inactive

Results for COc1ccccc1-c1cc(NC(C)=O)c2ncc(-c3cccc(C(C)=O)c3)n2c1 ?
ERAP1 inh: inactive; MLL AF4-AF9 inh: inactive; FGF22 binding: inactive; RAD52 anneal inh: inactive; DENV2 CPE rescue: inconclusive

What do the screens show for `C[C@@H]1CCCCO[C@@H](CN(C)Cc2ccc3c(c2)OCO3)[C@H](C)CN([C@@H](C)CO)C(=O)c2cc(NS(=O)(=O)c3ccc(Cl)cc3)ccc2O1`?
ERAP1 inh: inactive; MLL AF4-AF9 inh: inactive; RAD52 anneal inh: inactive; DENV2 CPE rescue: inactive

What do the screens show for `OC[C@@H]1[C@@H](c2ccc(-c3ccccc3)cc2)[C@@H]2CN(Cc3ccccn3)CCCCN12`?
ERAP1 inh: inactive; MLL AF4-AF9 inh: inactive; FGF22 binding: inactive; RAD52 anneal inh: inactive; DENV2 CPE rescue: inactive

Results for O=S(=O)(c1ccccc1)N1CCN=C1SCc1ccccc1 ?
ERAP1 inh: inactive; MLL AF4-AF9 inh: inactive; FGF22 binding: inactive; RAD52 anneal inh: inactive; DENV2 CPE rescue: inactive

What do the screens show for `O=C(O)Cn1cc(/C=C2/NC(=O)N(c3ccc(Cl)cc3)C2=O)c2ccccc21`?
ERAP1 inh: inactive; MLL AF4-AF9 inh: inactive; FGF22 binding: 2.4; RAD52 anneal inh: inactive; DENV2 CPE rescue: inactive

How did CCCN1[C@H](C(=O)NC2Cc3ccccc3C2)[C@@H](CO)[C@@H]2Cn3c(ccc(C4=CCCC4)c3=O)[C@@H]21 do in these assays?
ERAP1 inh: inactive; MLL AF4-AF9 inh: inactive; RAD52 anneal inh: inactive; DENV2 CPE rescue: inactive

Results for C[C@H](NC(=O)CCCOc1ccc(Cl)cc1Cl)c1nnc2ccccn12 ?
ERAP1 inh: inactive; MLL AF4-AF9 inh: inactive; FGF22 binding: inactive; RAD52 anneal inh: inactive; DENV2 CPE rescue: 41.2

Results for CCCn1c(N)c(Sc2ccc(C)cc2)c(=O)n(CCC)c1=O ?
ERAP1 inh: inactive; MLL AF4-AF9 inh: inactive; FGF22 binding: 43; RAD52 anneal inh: inactive; DENV2 CPE rescue: inactive

How did COc1cc(/C=C/C(=O)O)ccc1S(=O)(=O)N1CCCc2ccccc21 do in these assays?
ERAP1 inh: inactive; MLL AF4-AF9 inh: inactive; FGF22 binding: 43; RAD52 anneal inh: inactive; DENV2 CPE rescue: inactive

Results for CN(Cc1ccccc1)CC1CCCN(CCc2ccccc2F)C1 (stereo not given) ?
ERAP1 inh: inactive; MLL AF4-AF9 inh: inactive; FGF22 binding: inactive; RAD52 anneal inh: inactive; DENV2 CPE rescue: 39

Results for C[C@@H]1CN([C@@H](C)CO)S(=O)(=O)c2ccc(C#CC3CC3)cc2O[C@H]1CN(C)Cc1cccc(F)c1 ?
ERAP1 inh: inactive; MLL AF4-AF9 inh: inactive; FGF22 binding: inactive; RAD52 anneal inh: inactive; DENV2 CPE rescue: inconclusive

Results for CC(=O)NC1=NC(=O)/C(=C/c2cc(C)n(-c3ccc(NC(C)=O)cc3)c2C)S1 ?
ERAP1 inh: inactive; MLL AF4-AF9 inh: inactive; FGF22 binding: inactive; RAD52 anneal inh: inactive; DENV2 CPE rescue: inactive

What do the screens show for `C[C@H](CO)N1C[C@H](C)[C@@H](CN(C)C(=O)Nc2ccc(F)cc2)Oc2c(NC(=O)NC3CCCCC3)cccc2C1=O`?
ERAP1 inh: inactive; MLL AF4-AF9 inh: inactive; FGF22 binding: inactive; RAD52 anneal inh: inactive; DENV2 CPE rescue: inactive

What do the screens show for `CC(C)C1Cc2[nH]c(=S)[nH]c(=O)c2C(c2ccc(F)cc2)O1` (stereo not given)?
ERAP1 inh: inactive; MLL AF4-AF9 inh: inactive; FGF22 binding: inactive; RAD52 anneal inh: inactive; DENV2 CPE rescue: 32

How did COc1ccc(C/C(C)=N/NC(=O)c2ccc(C)cc2C)cc1 do in these assays?
ERAP1 inh: inactive; MLL AF4-AF9 inh: inactive; FGF22 binding: 44; RAD52 anneal inh: inactive; DENV2 CPE rescue: inactive

Results for CC(=O)c1cccc(NC(=O)C(=O)Nc2cccc3ccccc23)c1 ?
ERAP1 inh: inactive; MLL AF4-AF9 inh: inactive; FGF22 binding: 43; RAD52 anneal inh: inactive; DENV2 CPE rescue: inactive

Results for CC(C)(C)[S@@](=O)N1Cc2cc(C(=O)NCc3ccncc3)nc(-c3cccc(-c4ccncc4)c3)c2[C@H]1CCO ?
ERAP1 inh: inactive; MLL AF4-AF9 inh: inactive; FGF22 binding: inactive; RAD52 anneal inh: inactive; DENV2 CPE rescue: inactive

What do the screens show for `CNC(=O)C[C@@H]1C(=O)N(CCc2ccccc2)CC1(C)C`?
ERAP1 inh: inactive; MLL AF4-AF9 inh: inactive; FGF22 binding: 43; RAD52 anneal inh: inactive; DENV2 CPE rescue: inactive
